Measured values from the supplement of paper PMC10498489.
Out of some 2,300 compounds screened, about 330 (14%) showed activity.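 The calls were made as follows: active = median modified Z-score above 1.96; inactive = 1.96 or below.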 These entries were drawn from the full list.

Test system: HepG2 Srxn1-GFP reporter cells (+30 nM CDDO-Me)
Experiment: Srxn1-GFP intensity median modified Z-score relative to plate median; higher = stronger NRF2 / oxidative stress reporter activation, active = hit call of the paper
Conditions: 10 µM; exposure time: 24h
In short: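 HepG2 Srxn1-GFP BAC reporter cells (20,000 per well, 96-well plates) were co-exposed to an NRF2 activator at 30 nM and compound at 10 μM (≤0.1% DMSO) for 24 h in three replicate plates. After formaldehyde fixation and Hoechst staining, confocal images were analysed per cell for cytoplasmic GFP, excluding images with under 100 cells. The value is the median over replicates of the per-plate modified Z-score of GFP intensity. Scaling used 1.4826 × median absolute deviation.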

Srxn1-GFP intensity median modified Z-score, active:
O=C1OC2(c3ccc(O)cc3Oc3cc(O)ccc32)c2ccccc21 [euspeclibcmpd769] 2.16
C1N2CN3CN1CN(C2)C3 [euspeclibcmpd187] 9.99
CCCCCC(=O)O[C@]1(C(C)=O)CCC2C3CC=C4CC(=O)CC[C@]4(C)C3CC[C@@]21C (some centres undefined) [euspeclibcmpd155] 13.5
C=C[C@](C)(O)CC[C@@H]1[C@@]2(C)CCCC(C)(C)[C@@H]2CC[C@]1(C)O [euspeclibcmpd2213] 2.3
CCN(CC)CCOC(=O)C(Cc1cccc2ccccc12)CC1CCCO1 (centres undefined) [euspeclibcmpd577] 3.61
Cc1cc(-n2c(=O)[nH]c(=O)n(C)c2=O)ccc1Oc1ccc(SC(F)(F)F)cc1 [euspeclibcmpd839] 2.22
CN(C/C=C/C#CC(C)(C)C)Cc1cccc2ccccc12 [euspeclibcmpd767] 3.24
O=C(Nc1cc(Cl)cc(Cl)c1O)c1c(O)c(Cl)cc(Cl)c1Cl [euspeclibcmpd2236] 4.91
Cc1ccc2[nH]c3c(c2c1)CC(Nc1ccc(CCC(=O)N2CCCC2)cc1)CC3 (centres undefined) 4.66
COC(=O)N=c1[nH]c2ccc(C(=O)c3ccc(F)cc3)cc2[nH]1 [euspeclibcmpd2318] 8.09

Srxn1-GFP intensity median modified Z-score, inactive:
CCC(C)[C@H]1O[C@]2(CC[C@@H]1C)C[C@@H]1C[C@@H](C/C=C(\C)[C@@H](OC3C[C@H](OC)C(O[C@H]4C[C@H](OC)[C@@H](O)[C@H](C)O4)[C@H](C)O3)[C@@H](C)/C=C/C=C3\CO[C@@H]4[C@H](O)C(C)=CC(C(=O)O1)[C@]34O)O2 (some centres undefined) [euspeclibcmpd982] 0.921
CN(C)CCOC(=O)COc1ccc(Cl)cc1 [euspeclibcmpd1131] -0.393
CC(=O)N1CCN(c2ccc(OCC3CO[C@](Cn4ccnc4)(c4ccc(Cl)cc4Cl)O3)cc2)CC1 (some centres undefined) [euspeclibcmpd169] 0.674
CC1(C)O[C@@H]2CC3C4CC=C5CC(=O)C=C[C@]5(C)C4[C@@H](O)C[C@]3(C)[C@]2(C(=O)CO)O1 (some centres undefined) [euspeclibcmpd859] -0.247
CC(=O)Oc1c(C)cccc1C(=O)O [euspeclibcmpd1264] -0.393
CCCCC1=NC2(CCCC2)C(=O)N1Cc1ccc(-c2ccccc2-c2nn[nH]n2)cc1 [euspeclibcmpd676] -0.243
CC(CCC(=O)O)[C@H]1CCC2C3C(=O)C[C@@H]4CC(=O)CC[C@]4(C)C3CC(=O)[C@@]21C (some centres undefined) [euspeclibcmpd357] 0.217
COc1ccc(-c2cc(C(F)F)nn2-c2ccc(S(N)(=O)=O)cc2)cc1F [euspeclibcmpd724] 0.694
CON(C)C(=O)c1ccccc1Nc1cccc(C(F)(F)F)c1 1.46
CC1(C)O[C@@H]2[C@@H](CO[C@@]3(COS(N)(=O)=O)OC(C)(C)O[C@@H]23)O1 [euspeclibcmpd870] 0.206
C[C@]12C=CC(=O)CC1=CCC1C2[C@@H](O)C[C@@]2(C)C1CC[C@]2(O)C(=O)CO (some centres undefined) [euspeclibcmpd241] -0.692
COC=C1CS[C@@H]2C(=NC(=O)C(NOC)c3csc(=N)[nH]3)C(=O)N2C1C(=O)OC(C)OC(=O)OC(C)C (some centres undefined) [euspeclibcmpd832] -0.299
CON=C(C(=O)NC1C(=O)N2C(C(=O)OC(C)OC(C)=O)=C(COC(N)=O)CSC12)c1ccco1 (centres undefined) [euspeclibcmpd658] 0.198
c1ccc2c(CC3=NCCN3)cccc2c1 [euspeclibcmpd204] -0.697
CCOC(=O)CCCCCCCCCCCCC1C=CCC1 (stereo not drawn) [euspeclibcmpd2000] -0.411
COc1ccc2c(c1OC)C(=O)O[C@H]2[C@H]1c2c(cc3c(c2OC)OCO3)CCN1C [euspeclibcmpd216] 0.635
CCn1cc(N(CC(C)C)S(=O)(=O)CCC2CCOCC2)cn1 1.44
CC=C(C1=CC(=O)C=CC1=O)c1ccccc1 [euspeclibcmpd1643] 1.51
CC(=O)[C@@]1(O)CCC2C3=CC(Cl)=C4CC(=O)C5CC5[C@]4(C)C3CC[C@@]21C (some centres undefined) [euspeclibcmpd1156] -0.345
N=c1[nH]cnc2c1ncn2[C@@H]1O[C@H](CO)[C@@H](O)[C@H]1O [euspeclibcmpd2100] -0.0799
NNCCc1ccccc1 [euspeclibcmpd231] 0.202
CN(C)CCCN1c2ccccc2Sc2ccccc21 [euspeclibcmpd252] 0.744
O=C(CCc1ccccc1)NCCO 1.29
NCCc1c[nH]cn1 [euspeclibcmpd147] 0.0512
CC1(C)C2CC[C@]3(C)C(C(=O)C=C4C5C[C@@](C)(C(=O)O)CC[C@]5(C)CC[C@]43C)[C@@]2(C)CC[C@@H]1O (some centres undefined) [euspeclibcmpd1147] -1.35
CC1OC1P(=O)(O)O (centres undefined) [euspeclibcmpd2281] -0.455
CC(O)CN1CCN(CC(=O)O)CCN(CC(=O)O)CCN(CC(=O)O)CC1 (centres undefined) [euspeclibcmpd2179] -0.14
CCCCCC1C(=O)CCC1CC(=O)OC (stereo not drawn) [euspeclibcmpd1637] -0.322
C=c1cc(O)c2c(O)c3c(O)c(=C)cc(O)c3c(O)c2c1O [euspeclibcmpd2077] -0.258
CC(=O)NC(CCC(C)C)C(=O)O (centres undefined) 1.23
CC1(C)[C@@H]2CC[C@]1(C)C(=O)C2 [euspeclibcmpd42] -0.12
N#Cc1ccc(C(=O)NCCCCN2CCOCC2)cc1 0.374
CC(C)=c1nc(N(C)S(C)(=O)=O)nc(-c2ccc(F)cc2)c1=CC[C@@H](O)C[C@@H](O)CC(=O)O [euspeclibcmpd2132] 0.158
O=C(O)C=Cc1ccc(O)c(O)c1 [euspeclibcmpd1336] -0.408
